The whole screen tested about 68,000 compounds, of which about 2,700 (4%) showed an effect of 50% or more. Only a selection was taken, and strong results are over-represented in it overall.

The experiment deals with Plasmodium berghei. Nature of the experiment: Screen against P. berghei liver stage (PbLuc), transformed with Luciferase, at 2uM. The class given is functional, HepG2. As to conditions: tested at 2 uM.
On to `CCC(=O)N(CC)CCc1nccs1`, for which the INHIBITION is listed as 36.57%. The result for `O=C(O)c1cc2n(n1)CCCN(C(=O)CCc1c[nH]c3ccccc13)C2` reads 6.72%; that for `COc1cccc(OCC2CCCN(C(=O)CCn3ccnc3)C2)c1` (configuration not stated), 50.59%; that for `Cc1nc(CNc2nc3c(s2)c(C)nn3C)cs1`, 38.49%.

As to `COCC[C@]1(O)CCN(S(=O)(=O)c2ccc(C)cc2OC)C[C@H]1C`, the INHIBITION is 69.67%.

On to `COc1ccc(C(=O)N2CCC(Nc3cccnn3)CC2)c(OC)c1`, for which the INHIBITION is listed as -51.92%. The result for `C=c1occc1=C1NC(c2cccc(CN3CCOCC3)c2)=NO1` reads 1.42%; that for `COCCO[C@H]1CCN(C(=O)c2cc(C)on2)[C@H]1Cc1ccccc1`, 62.46%; that for `Cc1n[nH]cc1CNC(=O)CCCc1cccs1`, 20.86%. The result for `CC(C)c1nccn1CCC(=O)N1CCCC1c1cccn1C` (configuration not stated) reads 22%; that for `CC(CCN(C)C)NC(=O)c1cccc(C(F)(F)F)c1F` (configuration not stated), 52.38%; that for `O=c1[nH]c(COc2ccc(Cl)cc2)nc2c1CCNC2`, 12%. The result for `CN(Cc1cn2c(n1)CN(CC1CCOC1)CC2)Cc1ccco1` (configuration not stated) reads -0.38%. `Cc1cnc(CN(C)C2CCN(CC(=O)Nc3nccs3)C2)o1` (configuration not stated): the INHIBITION is listed as 23.24%. On to `CS(=O)(=O)NC(=O)c1ccn(-c2ccccc2Cl)n1`, for which the INHIBITION is recorded as -61.69%. The result for `CCc1ccc(CN2CCC3(CCCN(C(=O)c4cnccn4)C3)C2)o1` (configuration not stated) reads -26.14%. The result for `CN1CCN(c2cccc(Cl)c2CNCCS(C)(=O)=O)CC1` reads 4.42%; that for `Cc1noc2nc(C3CCN(Cc4ccncc4)CC3)cc(C(F)F)c12`, 17.51%. The result for `CCn1cc(S(=O)(=O)Nc2nc3c(s2)CC(C)CC3)cn1` (configuration not stated) reads 32.56%; that for `CCn1ccnc1CN1CCN(c2ncnc3ccsc23)CC1C` (configuration not stated), -115.54%; that for `Cc1cccc(Nc2ccc(C3CCCCN3)cn2)n1` (configuration not stated), 30.53%. As for `CN1CCC2(CC1)CN(Cc1ccc(C3CCCCO3)o1)CCCN2C` (configuration not stated), the INHIBITION stood at -83.94%. The result for `CC(NC(=O)c1ccc(=O)n(C)c1)c1ccccc1-n1cccn1` (configuration not stated) reads 51.64%; that for `CCN(Cc1cnc(NCc2ccccc2)nc1)C1CCS(=O)(=O)C1` (configuration not stated), -30.2%. The result for `COc1cc2[nH]c(=O)c(CN3CCC[C@@H]3C(N)=O)cc2c(OC)c1OC` reads -30.15%. The result for `CC(C)c1cc(C(=O)N2CCC3(CC2)c2ccccc2[C@@H](N)[C@@H]3O)cs1` reads 16.28%; that for `CCCC(=O)N1CCC(O)(Cn2c(CC)nc3ccccc3c2=O)CC1`, -64.2%; that for `Cc1nc(CN(C)C2CCN(Cc3nnc(C4CC4)o3)C2)no1` (configuration not stated), 49.01%.

Turning to `Cc1cnc(CN2CCN(c3ccc4nncn4n3)C(C)C2)cn1` (configuration not stated), the INHIBITION is recorded as 6.12%. The result for `O=C(NCCc1cccs1)N1CCC[C@H]1CO` reads 55.39%; that for `Cc1cccc(OCCNC(=O)CN2CCc3cncnc3C2)c1`, 51.94%. The result for `Cc1ccccc1CNC(=O)CN1CCN(Cc2nccn2C)CC1` reads -34.45%; that for `c1csc(-c2nc(CN3CCOC(Cn4cccn4)C3)cs2)c1` (configuration not stated), 45.83%. With `Cc1cc(C(F)(F)F)nn1CCCNC(=O)C1CCN(S(C)(=O)=O)CC1`, the INHIBITION is on record as 40.25%. Take `CCCn1ccc2cc(NC(=O)NCCn3cnnc3CC)ccc21`: the INHIBITION is 12.58%.

Regarding `Nc1nnc(CCNc2ncnc3c2CCN(C(=O)C2CC2)C3)s1`, the INHIBITION is 11.9%. The result for `Cc1nc(CO[C@@H]2CN(Cc3ccsc3)[C@@H]3COC[C@@H]32)cs1` reads 24.43%; that for `Cc1cc2c(=O)n3c(nc2s1)CCN(C(=O)c1cnn(C)c1)CC3`, -18.04%. For the molecule `NCCCNS(=O)(=O)Cc1ccc(Br)cc1`, the INHIBITION is on record as 5.28%. The result for `Cc1cc(CN(C)C2CCCN(Cc3noc(C)n3)C2)on1` (configuration not stated) reads -2.71%. `Cn1ccnc1CN1CCN(Cc2ccc(C#N)cc2)CC1`: the INHIBITION is recorded as -19.95%.

As for `Cc1cc(C)c2nc(CN3CCCC(c4cc[nH]n4)C3)cc(O)c2c1` (configuration not stated), the INHIBITION is reported as -45.64%.

Regarding `c1cnc(N2C[C@H]3CCN(Cc4ccncc4)C[C@H]3C2)nc1`, the INHIBITION is -20.87%. For `COc1cc(N2CCC(c3nccn3Cc3ccccn3)CC2)ncn1`, the INHIBITION was found to be 53.19%. For `COCC1CN(C(=O)Nc2cc(Cl)cc(Cl)c2)CCO1` (configuration not stated), the INHIBITION was 13.12%. The result for `CN(Cc1csc(-c2cccs2)n1)Cc1cccnc1N` reads 27.47%. The result for `CC(NC(=O)c1ccc(Cl)cc1)c1nnc(SCC(=O)O)n1C` (configuration not stated) reads 4.37%; that for `CN(Cc1ccco1)C[C@H]1OC[C@@H]2CN(c3ncc(F)cn3)CC[C@@H]21`, 17.89%; that for `COc1ccc(OCc2cc(C(=O)N3CC=CC3)n[nH]2)c(Cl)c1`, 27.77%. The result for `COc1ccc2c(c1)CC(C1CCOCC1)N(C(=O)c1ccn(C)n1)C2` (configuration not stated) reads 15.61%. As to `Cc1nnsc1C(=O)N1CCN(CC2CC2)[C@@H]2CS(=O)(=O)C[C@@H]21`, the INHIBITION came out at 0.54%.

In the case of `Cc1cc(C(=O)N2CCc3c(CN(C)C)nn(C)c3C2)[nH]n1`, the INHIBITION was 28.2%. The result for `CC(NC1CCCC1)c1ccccc1-n1cccn1` (configuration not stated) reads 21.28%; that for `O=C(c1ccoc1)N1CCc2ncc(Cn3cccn3)n2CC1`, 50.17%. Turning to `Cc1nc(NCCO)cc(C(C)Cn2nc(C)c(C)c2C)n1` (configuration not stated), the INHIBITION is reported as -16.2%.

On to `Cc1nc(CN(C)C2CCCN(c3ccccc3)C2)no1` (configuration not stated), for which the INHIBITION was 74.35%. The result for `CS(=O)(=O)c1cc(Cl)cnc1C1CCN(C(=O)C2CC2)CC1` reads -14.56%; that for `Cc1nc2c(c(NC(C)C)n1)CCN(C(=O)CCO)CC2`, -13.61%; that for `CN(Cc1noc(C2CC2)n1)C1CCN(CCS(C)(=O)=O)C1` (configuration not stated), -6.15%. The result for `CCN(CC)Cc1ccc(C(=O)N2CCN(CC(C)O)CC2)o1` (configuration not stated) reads 21.12%. For the molecule `OCC1CCCCN1Cc1cc(O)c2cccc(F)c2n1` (configuration not stated), the INHIBITION came out at 24.36%.

Turning to `COCCN(Cc1nccs1)C(=O)c1cc(-c2ccc(C)s2)n[nH]1`, the INHIBITION is 31.51%. For the molecule `CCN(CC)C(=O)[C@@H]1C[C@H](N)CN1C(=O)c1cc2c([nH]c1=O)CCC2`, the INHIBITION amounted to 22.89%. The result for `CN1CCN(C(=O)c2cnsn2)c2ccc(F)cc21` reads 36.24%; that for `c1ccn2cc(CN3CCCC(c4ccn[nH]4)C3)nc2c1` (configuration not stated), 13.4%; that for `CC(C)c1ccc(C(N)c2cccs2)cc1` (configuration not stated), -61.99%. The result for `CNc1ccccc1C(=O)N(C)CCc1ccccc1` reads -88.87%; that for `CCc1nnc2n1CCN(C(=O)c1cc3ccc(F)cc3nc1C)C2`, 54.85%.

Take `CS(=O)(=O)NCCNC(=O)NC1(c2ccc(F)cc2)CCCC1`: the INHIBITION was found to be 52.3%.

On to `CC(C)CN1CCc2[nH]cnc2C12CCN(C(=O)c1cnn(C)c1)CC2`, for which the INHIBITION is reported as 51.14%. Take `O=C(c1cocn1)N1C[C@H]2CCC[C@@]2(COc2ccccn2)C1`: the INHIBITION stood at -14.27%. The result for `Cc1noc(-c2ccc(N3CCCC(C(=O)c4nccn4C)C3)nc2)n1` (configuration not stated) reads 58.53%; that for `Cn1c2c(ccc1=O)CC(NC(=O)c1ccsc1)CC2` (configuration not stated), 0.57%; that for `CC(C)(C)Oc1ccccc1CNC(=O)C1CCCOC1` (configuration not stated), 52.98%. As to `N#Cc1ccc(CN2CCCN(C(=O)CCn3cncn3)CC2)cc1`, the INHIBITION is reported as 12.43%. The result for `Cc1ccc2c(c1)SCC(=O)N2CC(=O)N1CCCC1c1cc(C)no1` (configuration not stated) reads 28.73%; that for `O=C1NCC2(CCCN(C(=O)c3ccc4c(c3)CCCO4)CC2)O1` (configuration not stated), 26.74%; that for `CCN(CC)S(=O)(=O)N(CC)Cc1ccc2c(c1)OCCO2`, -3.05%. As to `Cc1nnc(C2Cc3ccccc3CN2Cc2ncc(Cl)n2C)o1` (configuration not stated), the INHIBITION was 27.59%. As to `OC1(CNc2ccc(F)cc2)CCNCC1`, the INHIBITION is recorded as 8.5%. With `c1ccc(OCc2nnn3c2CN(c2ncccn2)CCC3)nc1`, the INHIBITION is recorded as -7.52%. Consider `Cn1ncnc1CNC1CCc2cc(Cl)ccc21` (configuration not stated), for which the INHIBITION was 74.44%.

As for `O=C(NC1CCN(C(=O)C2CCCCC2)C1)c1ccncc1Cl` (configuration not stated), the INHIBITION is on record as -56.84%.

Take `Cc1ccc2c(c1)C1(CCNCC1)CC2NC1CC1` (configuration not stated): the INHIBITION is reported as 13.67%. With `O=C(NCC1(O)CCSCC1)c1ccoc1`, the INHIBITION worked out at 53.61%. Regarding `Cc1cnc(C2(C)CCN(Cc3cscn3)CC2)s1`, the INHIBITION is recorded as 50.32%. With `Nc1nc(C(=O)NCC2CCC3(CCNCC3)CO2)cs1` (configuration not stated), the INHIBITION was -51.85%.

In the case of `Cc1c(C(C)NC2CCN(C(C)C)CC2)cnn1-c1ccc(F)cc1F` (configuration not stated), the INHIBITION is 14.82%. Regarding `O=C(CO)N1CCCC2(CCC(=O)N(CC3CC3)C2)C1` (configuration not stated), the INHIBITION is 62.38%. As for `COc1ccc(C)c2c1N(C(=O)c1cnc3onc(C)c3c1)CCC2`, the INHIBITION is on record as 47.2%. For `CC(C)N1CCC(N(C)c2ccnc(N(C)C)n2)CC1`, the INHIBITION amounted to 69.67%.

Take `Cc1nn2cccnc2c1C(=O)N1CCCC(n2ccnc2C)C1` (configuration not stated): the INHIBITION stood at 56.02%. Take `Cc1ccc(Sc2nccn(C)c2=O)cc1`: the INHIBITION is listed as -2.44%.

With `Cc1ccc(NC2CCN(C(=O)Cc3c(C)noc3C)CC2)nn1`, the INHIBITION is given as -25.13%.

Consider `CCOC(=O)c1n[nH]cc1CN1CCOC(Cc2ccc(F)cc2)C1` (configuration not stated), for which the INHIBITION came out at -142.94%. On to `Cc1ccc(C(=O)N2CCC3(CC2)CCN(CCN(C)C)C3=O)cn1`, for which the INHIBITION turned out to be 39.92%.

As for `CCNC(c1ccc(Cl)cc1)c1cccnc1` (configuration not stated), the INHIBITION is reported as 8.37%. `CCC1CN(c2nnc(C)c(C)c2C#N)CCO1` (configuration not stated): the INHIBITION is given as 11.18%.

Take `CN1CCc2[nH]nc(C(=O)N3CCCC4(CN(C)C(=O)O4)C3)c2C1` (configuration not stated): the INHIBITION amounted to -15.16%.

Take `CNS(=O)(=O)c1ccc(CNC(=O)Nc2cn[nH]c2)cc1`: the INHIBITION is given as 2.07%. For the molecule `Cn1c(C(F)(F)F)nn(CCNC(=O)Nc2ccccc2F)c1=O`, the INHIBITION was determined as 37.87%. The result for `Cc1nc(C)c(CN2CCC(N(C)Cc3nnc(C4CC4)o3)C2)s1` (configuration not stated) reads 37.9%.

Values taken from ChEMBL document CHEMBL4513216, “Probing the Open Global Health Chemical Diversity Library for Multistage-Active Starting Points for Next-Generation Antimalarials” (ACS Infect Dis, 2020).
